In all, about 64,000 compounds went through this assay and about 55 (0.09%) were called active. No rule for the calls is given here. The list is a sample of the results.
Target: Alkaline phosphatase, tissue-nonspecific isozyme (Homo sapiens) (UniProt P05186)
Assay: human TNAP enzyme inhibitors, biochemical, luminescent (AID 518);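 also: plate controls were vehicle for no effect and reference inhibitor for full effect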
Settings: purified TNAP enzyme, luminescent substrate readout; at 20 µM; active compounds read high

Sequence of Alkaline phosphatase, tissue-nonspecific isozyme (Homo sapiens) (P05186 whole entry, looked up): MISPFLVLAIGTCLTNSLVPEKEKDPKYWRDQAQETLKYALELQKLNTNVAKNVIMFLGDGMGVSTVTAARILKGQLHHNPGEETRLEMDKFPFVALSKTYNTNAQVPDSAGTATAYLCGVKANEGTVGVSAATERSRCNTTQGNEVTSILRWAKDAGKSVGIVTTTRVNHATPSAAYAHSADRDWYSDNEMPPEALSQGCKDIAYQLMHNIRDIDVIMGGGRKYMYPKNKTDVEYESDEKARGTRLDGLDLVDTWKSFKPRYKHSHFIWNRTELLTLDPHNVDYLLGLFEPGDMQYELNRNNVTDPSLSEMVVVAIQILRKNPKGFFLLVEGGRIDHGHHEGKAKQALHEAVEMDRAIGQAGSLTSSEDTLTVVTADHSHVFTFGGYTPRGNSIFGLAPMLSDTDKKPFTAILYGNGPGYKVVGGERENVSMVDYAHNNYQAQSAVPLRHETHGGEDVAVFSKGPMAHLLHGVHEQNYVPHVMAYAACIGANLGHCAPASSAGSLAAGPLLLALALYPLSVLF

inhibition, inactive:
CN(c1cccc(NC(=O)c2ccccc2N(C)S(C)(=O)=O)c1)S(C)(=O)=O 14.3%, O=C(NCCCN1CCCC1)C1CCC(=O)N1C1CCCCC1 (stereo unspecified) 7.6%, N#Cc1ccc(Sc2nc3ccccc3[nH]2)cc1C#N 0.3%, CC(C)Sc1nnc(NC(=O)C2CC2)s1 -0.5%, O=C(Nc1cccnc1)c1c(O)c2cccc3c2n(c1=O)CC3 5.4%, COc1ccc(CN2CCC(C(=O)N(C)CCc3ccc(OC)c(OC)c3)CC2)c(OC)c1 14%, O=C(NC1CCCCC1)c1ccc(Br)o1 9%, CC12CN3CC(C)(CN(C1)C3c1ccccc1Cl)C2O (stereo unspecified) 3.8%, O=C(NCCc1csc(-c2ccccc2)n1)c1cccs1 9.4%, Cc1cc(NC(=O)c2cccc(S(=O)(=O)N3CCCCCC3)c2)n(-c2ccccn2)n1 -5.7%, CCOC(=O)C1CCN(C(=O)COC(=O)CCOc2ccc(C)cc2)CC1 7.4%, CCOc1ccc(C(=O)CN2CCN(S(=O)(=O)c3ccc(Cl)cc3)CC2)cc1 4.9%, COc1ccc(C(C)=O)cc1CSc1nnc(C)s1 7%, CC(=O)c1cccc(NC(=O)c2cccc(S(=O)(=O)N(C)C)c2)c1 6.3%, c1ccc2c(c1)CNc1ccccc1C2 5%, COc1ccc(-n2nnc3c(SCC(=O)NCc4ccco4)ncnc32)cc1 11.9%, COc1cccc(NC(=O)c2ccc3c(c2)N(CC(=O)N2CCCCC2)C(=O)C(C)(C)O3)c1 1.3%, COc1ccc(Nc2nc(N)nc(SCc3nnc(C)s3)n2)cc1 -0.5%, COc1ccccc1N1CCN(C(=O)CSc2nnc3n2C(C)(C)Cc2ccccc2-3)CC1 10.5%, CC1=C(c2ccc(Cl)cc2)[N+](=O)C(C)(C)N1[O-] 20.3%, Cc1ccc(C(C(=O)NC2CCCCC2)N(CC2CCCO2)C(=O)CNC(=O)c2ccco2)cc1 (stereo unspecified) 2.7%, CC(OC(=O)CNC(=O)c1ccc2c(c1)OCO2)C(=O)NCCC1=CCCCC1 (stereo unspecified) 8.9%, CN(C)c1ccc(C(C(=O)NC(C)(C)C)N(C(=O)c2csnn2)C2CC2)cc1 (stereo unspecified) 6.8%, CC(c1nnc(SCC(=O)c2c(N)n(C)c(=O)n(C)c2=O)n1-c1ccc(Cl)cc1)N(C)C (stereo unspecified) 2.8%, CC1CCCCN1CCNC(=O)C1CCN(S(=O)(=O)c2cccc3cccnc23)CC1 (stereo unspecified) 9.7%, Cc1ccc(S(=O)c2ccc(C)cc2)cc1 4.1%, O=C(CC1CCCCC1)c1c(O)c2ccccc2oc1=O 5%, CCOC(=O)c1[nH]c(CSc2nnc(-c3ccncc3)n2CCOC)c(C(=O)OCC)c1C 10.1%, CC1CC=C2C(C#N)=C(N)C(C#N)(C#N)C(c3cccs3)C2C1 (stereo unspecified) 8.9%, CCc1ccc(Nc2cc(=O)n(C3CCCCC3)c(=O)[nH]2)cc1 11.3%, COc1cccc(-c2cc(C(=O)NCc3ccc(Cl)cc3)no2)c1 8.1%, COc1ccc(S(=O)(=O)N2C3CCC2CC(NC(=O)C2CC2)C3)cc1 (stereo unspecified) 2%, Nc1nc(CN2CCN(Cc3ccc4c(c3)OCO4)CC2)nc(Nc2ccccc2)n1 12.3%, CC1(C)NC(=O)N(CC(O)COc2ccc(N3C(=O)c4ccccc4C3=O)cc2)C1=O (stereo unspecified) 8.6%, COc1ccc(N2C(=O)CSC2c2ccc3c(c2)OCO3)cc1 (stereo unspecified) 13.6%, CC(C)NS(=O)(=O)c1ccc(OCC(N)=O)c(Cl)c1 9.1%, Cc1cccc(NC(=O)CC(C)(C)C)c1 8.8%, Cc1nc(CSc2nnc3scc(-c4ccccc4)n23)cs1 6.4%, CCCCCN=C(C)c1c(O)c2ccccc2oc1=O 7.3%, CNc1oc(Cc2ccccc2)nc1S(=O)(=O)c1ccccc1 9.1%, COC(=O)Nc1sc2c(c1C(N)=O)CCCCCC2 15.8%

— PubChem BioAssay AID518 (Sanford-Burnham Center for Chemical Genomics, 2006)
